# Assay outcomes: PubChem BioAssay, National Center for Advancing Translational Sciences (NCATS)
# Shown are actives, neighbours in structure and some others; about 5.4% of the full set was active somewhere.
# Sm TGR block = inhibitors of Schistosoma mansoni thioredoxin glutathione reductase. purified TGR, DTNB reduction, TNB absorbance 405 nm. AID 485364. 360,000 tested, 3% active. Q962Y6. Potency, µM (doses to about 114 µM), usual class: inhibitors; active = well fitted inhibition curve with a large enough effect; inconclusive = small, poorly fitted or top-dose-only effect; inactive = no such curve, though single readings can be large or run the other way; also: nearly all actives have a fitted effect of over 60% in size
#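 TGR 20 nM + NADPH 100 uM (dispensed conc.), cpd preinc 15 min RT; start with NADPH (500 uM addition) then DTNB (15 mM addition). Kinetic TNB absorbance, 405 nm filter. Four-parameter Hill fit across titration.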
# Marburg entry inh = Marburg virus entry inhibition | Marburg virus pseudotyped entry inhibition, cell reporter | Potency, µM (doses to about 37.8 µM), usual class: inhibitors | 300,000 tested, 1.8% active | AID 540276; calls by dose curve; tested in HEK293 cells
# VACV Venus inh = inhibitors of vaccinia virus (Venus reporter); Vaccinia virus Venus reporter expression, fluorescence; Potency, µM (doses to about 36.5 µM), actives largely listed as inhibitors; 330,000 tested, 0.46% active; AID 720580; calls by dose curve; tested in A549 cells; also: nearly all actives have a fitted effect of over 30% in size
# FMDV antiviral = foot and mouth disease virus antiviral activity; FMDV antiviral cell-based qHTS; Potency, µM (titrated, usually from 57.9 µM), usual class: inhibitors; 410,000 tested, 1.2% active; AID 1159524; calls by dose curve; tested in HEK293T cells; also: read-out not given here; nearly all actives have a fitted effect of over 45% in size
# Lassa entry inh = inhibitors of Lassa virus binding or cell entry; Lassa virus pseudotype entry inhibition, cell reporter; Potency, µM (titrated, usually from 37.9 µM), usual class: inhibitors; 300,000 tested, 1.2% active; AID 540256; calls by dose curve; tested in HEK293 cells; also: nearly all actives have a fitted effect of over 50% in size
# Vaccinia mCherry = vaccinia inhibition (mCherry reporter); Potency, µM (top dose mostly 36.5 µM), most hits filed as inhibitors; Vaccinia virus mCherry reporter infection, fluorescence; AID 720579; 310,000 tested, 0.63% active; calls by dose curve; tested in A549 cells; also: nearly all actives have a fitted effect of over 35% in size
# Numbers stand for hits; - = inactive; ? = inconclusive; . = no result shown; [ ] = remark or other dose.
SMILES,Sm TGR block,Marburg entry inh,VACV Venus inh,FMDV antiviral,Lassa entry inh,Vaccinia mCherry
CCOc1ccc(N2C(=O)CC(N3CCN(C(=O)c4ccco4)CC3)C2=O)cc1 (configuration not stated),45µM,-,-,-,-,-
Cn1c2ccccc2c(=O)c2ccc(C#Cc3ccccn3)cc21,31.6µM,.,-,-,.,-
CC(C)NS(=O)(=O)c1ccc2[nH]c3nc(SCC(=O)Nc4ccc(F)c(F)c4)nnc3c2c1,.,.,-,.,.,-
CCC(=O)NC1CCc2cccc(OC)c2C1 (configuration not stated),.,.,-,-,.,-
CCC(C)NC(=O)c1cn(CC)c2cc(N3CCN(C(=O)c4ccco4)CC3)c(F)cc2c1=O (configuration not stated),?,-,?,-,?,5µM
Brc1ccccc1-c1nnc(SCc2nc3ccccc3s2)o1,-,?,-,-,?,-
O=C(O)c1ccccc1C(=O)Nc1ccccc1,-,-,.,-,?,.
Cc1ccc2c(c1)-c1nc(-c3ccc4c(c3)NC(=O)CO4)cc(-c3ccccc3)c1CO2,-,-,-,-,-,-
O=C(Nc1nnc(CSCc2ccc(F)cc2)s1)c1cccc([N+](=O)[O-])c1,-,-,-,40µM,-,-
O=C(COc1ccc(Br)cc1CNC1CCCCC1)NCCc1ccccc1,-,11µM,-,-,?,?
COCCn1c(C)cc(O)c(C(c2ccc(OC)cc2)N2CCN(c3ccccc3)CC2)c1=O (configuration not stated),8.9µM,.,-,-,-,-
CCN1C(=O)c2cccc3c(S(=O)(=O)N(C(=O)c4cccnc4)c4ccc(OC)cc4)ccc1c23,-,?,?,-,-,-
C#CCN1C(=O)CC[C@@]23C1=NC(C(=O)OC)=C(C(=O)OC)[C@@H]2N(CC=C(C)C)c1ccccc13,.,-,.,.,?,.
CN(C)S(=O)(=O)N1CCC(c2ccc(F)cc2)C(COc2ccc3c(c2)OCO3)C1 (configuration not stated),-,2.8µM,-,-,?,-
CCOc1ccc(Sc2cc(C(=O)NC(C)CC)c3ccccc3n2)cc1 (configuration not stated),-,.,-,-,-,-
CCOc1cccc2c1OC(c1cc(OC)c(OC)c(OC)c1)N1N=C(c3ccc(C)o3)CC21 (configuration not stated),44.7µM,?,-,-,-,-
CCOc1ccc(N(Cc2cc3cc(C)ccc3[nH]c2=O)C(=O)c2cccc(Cl)c2)cc1,-,-,-,?,-,-
Cc1ccc(NC(=O)CSc2nc3ccc(NC(=O)c4ccco4)cc3s2)c(C)c1,-,?,-,-,-,-
O=C(Nc1cccc(C(=O)N2CCN(c3ccccc3)CC2)c1)c1nsc2ccccc12,-,.,-,-,-,-
Cc1[nH]c2ccccc2c1C(=O)CN(C)c1ccccc1,.,.,-,.,.,-
COc1ccc(CCNC(=O)C2CCN(C(=O)NC3CCCCC3)CC2)cc1,-,-,.,-,-,.
Cc1ccc(-c2noc(C3CCCN(S(=O)(=O)c4ccc5ccccc5c4)C3)n2)o1 (configuration not stated),40µM,-,-,.,-,-
CC(=O)NC(Cc1ccc(N(CCCl)CCCl)cc1)C(=O)NC(CC(C)C)C(=O)O (configuration not stated),28µM,-,-,-,-,-
COc1cc(NC(=O)C2CCN(S(=O)(=O)c3ccc4c(c3)oc(=O)n4C)CC2)cc(OC)c1,-,-,-,-,-,-
COc1ccc(NC(C)=O)cc1S(=O)(=O)N1CCn2cccc2C1C (configuration not stated),25µM,.,.,-,.,.
SMILES,Sm TGR block,Marburg entry inh,VACV Venus inh,FMDV antiviral,Lassa entry inh,Vaccinia mCherry
CCOCCCNC(=O)NC(C)c1c(-n2cccc2)sc2c1CCN(CC)C2 (configuration not stated),?,.,-,-,-,-
C=CC[C@@H](CC(=O)N(CCO)Cc1ccccc1)C(=O)N[C@@H](COC(=O)[C@@H](CC=C)Cc1ccc(F)cc1)Cc1c[nH]c2ccccc12,.,.,10µM,-,.,?
CCOC(=O)/C(=C\c1cccnc1)C(=O)c1cc(C(C)=O)c(Nc2ccccc2)s1,20µM,?,11µM,4µM,?,13µM
CC(=CC[Si](C)(C)C)CCC=O,.,-,.,.,?,.
O=C(NC(=S)Nc1ccc2[nH]c(=O)[nH]c2c1)c1cccc(F)c1,2.8µM,?,-,-,?,-
COC(=O)C1=C(c2ccc(OC(F)(F)F)cc2)C[C@@H]2CC[C@H]1N2C(=O)NCc1cccc2ccccc12,-,.,?,12.6µM,.,?
COC(=O)c1sc2cccc(F)c2c1S(=O)(=O)N1CCN(c2cccc(C)c2)C(C)C1 (configuration not stated),-,.,-,?,?,-
CCCc1nc2oc3c(NCCN(C)C)ncnc3c2c2c1CCCC2,-,?,.,-,16.4µM,.
Cc1nn(C)c2c1c(C(F)(F)F)cc(=O)n2CC(=O)NCc1ccccc1Cl,-,.,-,-,-,-
CCC(=NCc1ccc2c(c1)OCO2)c1c(O)n(C)c(=O)n(C)c1=O,-,?,.,?,?,.
O=C(NP(=O)(N1CCOCC1)N1CCOCC1)C1=C(N2CCOCC2)/C(=C\c2ccccc2)CC1,3.2µM,-,-,-,-,-
CCn1cc(C(=O)NCC(C)C)c(=O)c2cc(F)c(N3CCN(C(=O)c4ccco4)CC3)cc21,-,-,-,-,?,-
Cc1ccc(CN2C3=NCCCN3c3ccccc32)cc1,-,?,-,-,-,-
c1ccc(-c2csc3ncnc(N4CCN(Cc5ccc6c(c5)OCO6)CC4)c23)cc1,17.8µM,.,.,?,.,.
Cc1[nH]c2ccccc2c1C(O)CN1CCC2(CC1)OCCO2 (configuration not stated),16µM,.,.,-,.,.
CCCn1c(/C=C/c2ccco2)nc2ccccc21,20µM,-,-,-,-,-
S=P(N1CCCCCC1)(N1CC1)N1CC1,.,7.1µM,-,-,?,-
O=C1c2ccccc2C(=O)C1c1ccnc2ccccc12,-,7.3µM,-,-,?,-
Cc1nn(-c2cccc(Cl)c2)nc1C(=O)Nc1cccc(C(=O)NC2CC2)c1,-,.,.,?,.,.
CCC(=O)N1CCN(CCN=CC2=C(O)CC(C)(C)CC2=O)CC1,44.7µM,-,.,-,-,.
COC(=O)c1cccc(NC(=O)c2onc3c2CCCC3)c1,-,9.2µM,-,-,?,-
COc1ccc(C2CC(c3ccccc3)=NN2c2ccc(N)cc2)cc1 (configuration not stated),-,?,-,40µM,?,-
CC1CCN(c2ccc(-c3nc(-c4ccccc4)no3)cc2[N+](=O)[O-])CC1,-,?,-,-,?,-
CCOC(=O)c1ccc(N2C(=O)CC(N3CCN(C(=O)c4ccco4)CC3)C2=O)cc1 (configuration not stated),-,-,-,-,-,-
